Sampled rows, rich in hits. Any-hit rate of the full collection: about 12%.
JMJD2A Tudor: blocks the human JMJD2A Tudor domain. AID 504339. Potency, µM (titrated, usually from 114 µM), inactives show top-dose activity change, negative = inhibition, usual class: inhibitors. AlphaScreen JMJD2A-Tudor / H3K4me3 peptide binding. O75164. 390,000 compounds, 4.4% hits; also: potency is read from the fitted curve at half-maximal effect; % is scaled to controls: 0 for no effect and ±100 for the full control effect; nearly all actives have a fitted effect of over 50% in size
HP1b chromo inh: HP1-beta chromodomain-methylated histone interaction inhibition; 390,000 compounds, 0.56% hits; P83916; Potency, µM (highest dose often 114 µM), without a hit: at the highest dose activity change, negative = inhibition, usual class: inhibitors; AlphaScreen HP1-beta / biotin-H3K9me3 peptide binding; also: potency is read from the fitted curve at half-maximal effect; nearly all actives have a fitted effect of over 70% in size
Target sequence (P83916 whole entry, looked up): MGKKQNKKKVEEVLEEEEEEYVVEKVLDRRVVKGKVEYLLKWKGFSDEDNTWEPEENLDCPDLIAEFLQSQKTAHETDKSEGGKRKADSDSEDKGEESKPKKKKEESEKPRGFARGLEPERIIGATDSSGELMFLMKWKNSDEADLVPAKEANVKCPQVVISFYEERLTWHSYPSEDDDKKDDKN
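HP1-beta protein (50 nM final) preincubated 30 min at room temperature with biotinylated H3(1-18)K9me3 peptide (50 nM) in PBS pH 7.4, 0.01% Tween-20, then compound added for 30 min. AlphaScreen streptavidin donor/nickel chelate acceptor beads (10 ug/mL final), 30 min dark, luminescence read.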
BAZ2B inh: inhibitors of human BAZ2B bromodomain | Potency, µM (doses to about 114 µM), for inactives: at the top dose activity change, negative = inhibition, most hits filed as inhibitors | Q9UIF8 | AlphaScreen BAZ2B-H3K14Ac peptide displacement | 360,000 compounds, 4.4% hits; also: potency is read from the fitted curve at half-maximal effect; % is scaled to controls: 0 for no effect and ±100 for the full control effect; nearly all actives have a fitted effect of over 60% in size
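BAZ2B 50 nM plus b-H3(5-23)K14Ac 50 nM, PBS pH 7.4/0.01% Tween-20, 30 min RT; compound added (max 110 uM), 30 min RT; streptavidin donor/Ni-chelate acceptor beads 10 ug/mL final, 20 min dark; AlphaScreen read.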
PI5P4K alpha inh: PI5P4K alpha (human) kinase inhibition; PI5P4Kalpha enzyme, ADP-Glo luminescence, 60 min; hits give low values; max response, %; 330,000 compounds, 1.2% hits; active = max response of -50% or lower; inconclusive = between -30% and -50%; inactive = -30% or higher; also: value at the top dose of about 77 µM; % is scaled to controls: 0 for no effect and ±100 for the full control effect
Target sequence (P48426 whole entry, looked up): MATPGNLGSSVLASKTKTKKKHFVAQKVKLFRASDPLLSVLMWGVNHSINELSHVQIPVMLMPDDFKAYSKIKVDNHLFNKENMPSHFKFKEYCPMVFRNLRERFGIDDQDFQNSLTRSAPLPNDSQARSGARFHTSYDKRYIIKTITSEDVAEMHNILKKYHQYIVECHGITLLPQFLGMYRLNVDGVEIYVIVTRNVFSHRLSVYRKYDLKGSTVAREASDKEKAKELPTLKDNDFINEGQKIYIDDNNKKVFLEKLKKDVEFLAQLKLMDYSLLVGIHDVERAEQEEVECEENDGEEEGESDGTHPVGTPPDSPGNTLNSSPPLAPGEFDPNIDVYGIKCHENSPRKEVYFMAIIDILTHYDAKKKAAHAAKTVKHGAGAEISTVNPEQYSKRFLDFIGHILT
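Controls without substrate or without enzyme flank wells where PI5P4Kalpha converts substrate using 5 microM ATP (final). Incubation lasts 60 minutes at room temperature; ADP formed is read by ADP-Glo luminescence.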
PLK1 PBD block: blocks phosphopeptide binding to human PLK1 polo-box domain | Plk1 PBD binding of FITC phosphopeptide, fluorescence polarization | P53350 | AID 720504 | Potency, µM, for inactives: max response, negative = inhibition, actives largely listed as inhibitors | 360,000 compounds, 2.8% hits; also: potency is read from the fitted curve at half-maximal effect; series mostly up to about 57 µM; % is scaled to controls: 0 for no effect and ±100 for the full control effect; nearly all actives have a fitted effect of over 65% in size
G9a inh: G9a (human) methyltransferase inhibition. Potency, µM (doses to about 102 µM), without a hit: top-dose activity, negative = inhibition, usual class: inhibitors. 350,000 compounds, 8.8% hits. G9a H3K9 monomethylation, AlphaScreen, 2 h; also: potency is read from the fitted curve at half-maximal effect; % is scaled to controls: 0 for no effect and ±100 for the full control effect; nearly all actives have a fitted effect of over 75% in size
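Signal arises when biotinylated H3K9 peptide, once monomethylated, bridges streptavidin donor and antibody-captured acceptor beads. Enzyme at 20 nM was preincubated 15 min with test compounds; peptide 500 nM and SAM 20 uM then reacted for 2 h.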
* = called active by the depositor; ? = inconclusive; nt = no result shown; [ ] = dose if it differs, or a comment. Unless noted, calls follow the shape of the dose curve; as a rule, active = well fitted curve in the direction sought with a large enough effect; inconclusive = small, poorly fitted or top-dose-only effect, or another doubt; inactive = no such curve, though single readings can be large; an effect the other way counts as inactive or inconclusive.

SMILES	JMJD2A Tudor	HP1b chromo inh	BAZ2B inh	PI5P4K alpha inh	PLK1 PBD block	G9a inh
CCN(CC)CCNC(=O)c1nn(-c2ccc(Cl)cc2)c2c1CCc1cc(OC)ccc1-2	?	-6.7%	nt	4.2	3.2%	nt
COc1ccc(S(=O)(=O)N2CCN(CC(=O)Nc3ccc(C)c(F)c3)CC2)cc1	-20.3%	16.2%	5.4%	8.8	-7.4%	44.7µM*
CC(C(=O)N1CCc2ccccc21)N1CCc2ccccc2C1 (stereo not drawn)	-10.3%	29.6%	4.2%	nt	-4.2%	17.0%[59 µM]
CCOC(=O)C1CCN(C(=O)c2ccc(S(=O)(=O)Nc3ccccc3Cl)cc2)CC1	-7.6%	28.5%	25.1%	3.4	-7.0%	-39.0%
CCCCCC(=O)Nc1cccc2ccccc12	-14.0%	22.5%	-8.0%	-1.0	-10.7%	-2.2%[59 µM]
O=C1C=C(c2ccc3c(c2)OCO3)CCC1	-9.4%	25.0%	nt	0.5	-1.5%	nt
O=S(=O)(NCC1OCCc2ccccc21)c1ccc(S(=O)(=O)N2CCOCC2)cc1 (stereo not drawn)	-14.1%	9.0%	-9.3%	nt	-8.1%	-6.0%[59 µM]
O=S(=O)(c1ccc2c(c1)OCCO2)N1CCN(S(=O)(=O)c2c(F)ccc(O)c2F)CC1	-13.7%	nt	nt	nt	nt	nt
CC(=O)Nc1sc2c(c1CN1CCN(c3ccccn3)CC1)CCCC2	?	-21.7%	?	nt	-10.3%	31.6µM*
CC(C)COc1cccc(C(=O)NC(=S)NCc2cccnc2)c1	?	-15.7%	-35.0%	-9.2	-1.3%	44.7µM*
CCCOc1ccc(C(=O)NC(=S)NCc2cccnc2)cc1	-20.5%	6.9%	?	5.5	-1.9%	44.7µM*
CCCn1c(SCC(=O)c2ccc3c(c2)NC(=O)CO3)nc2ccccc21	-31.4%	0.4%	-2.0%	-14.3	9.47µM*	?
Cc1oc(-c2cccc(Cl)c2)nc1CN1CCC(C(=O)NC2CC2)CC1	-21.9%	-19.4%	1.3%	-2.8	21.2µM*	11.5%[59 µM]
Cc1oc(-c2ccccc2Cl)nc1CN1CCCC1c1ccc(F)cc1 (stereo not drawn)	-16.4%	31.8%	-2.4%	0.9	-5.1%	nt
C=CCN=Cc1sc2ccc(OCC)cc2c1O	nt	nt	-10.7%	nt	nt	44.7µM*
N#Cc1ccc(-c2ccc(OCC(=O)NN=Cc3ccncc3)cc2)cc1	-16.7%	29.7%	nt	12.7	-1.8%	nt
O=c1c(=O)n(O)c2ccccc2n1O	50.1µM*	6.8%	39.8µM*	nt	0.9%	10µM*
Cc1ccccc1NC(=S)NNC(=O)c1ccncc1	-18.5%	20.8%	-16.4%	-2.8	-28.5%	4.9%
C#C[C@]1(O)CC[C@H]2[C@H]3[C@H](CC[C@@]21C)C1=C(CC(=O)CC1)C[C@@H]3C	nt	nt	nt	nt	nt	-43.1%[12.7 µM]
CCn1cc(S(=O)(=O)NCc2ccc(OC)cc2)cn1	-9.3%	20.7%	-3.7%	0.1	-9.9%	29.8%
O=C(CN1C(=O)NC2(CCCCC2)C1=O)N1CCN(S(=O)(=O)c2ccc(Cl)s2)CC1	-21.9%	-6.2%	11.7%	-4.6	-0.4%	17.8µM*
CCOC(=O)CCC(NC(=O)CCC(=O)NC(CCC(=O)OCC)C(=O)OCC)C(=O)OCC (stereo not drawn)	10.3%[57.1 µM]	37.9%	-0.6%	-2.6	-22.5%	1.9%[59 µM]
CC1c2cc3c(cc2CCN1CC(=O)Nc1ccc(S(=O)(=O)N2CCCC2)cc1)OCCCO3 (stereo not drawn)	-17.3%	11.8%	?	-2.7	-13.8%	70.8µM*
O=C(CCSc1nc(-c2ccco2)cc(C(F)(F)F)n1)N1CCCc2ccccc21	-8.7%	44.0%	-0.2%	-11.5	-7.0%	15.8µM*
[O-]/C(=C(\C(=S)Nc1cccc2ccccc12)[n+]1ccccc1)c1ccc2c(c1)OCCO2	?	-16.0%	56.2µM*	nt	?	8.91µM*
SMILES	JMJD2A Tudor	HP1b chromo inh	BAZ2B inh	PI5P4K alpha inh	PLK1 PBD block	G9a inh
Cc1ccc(NC(=O)CCc2c(C)nn(-c3ccc(N4CCOCC4)nn3)c2C)cc1	-12.4%	32.2%	-4.6%[57.1 µM]	2.2	-14.1%	15.8%
O=C(CSc1nnc(Cc2ccc3c(c2)OCO3)n1C1CCCCC1)NC1CCCC1	-7.6%[57.1 µM]	67.6%	6.1%	4.1	-7.3%	-2.2%[59 µM]
CCCN(CCC)C1CC(=O)N(Cc2ccccc2)C1=O (stereo not drawn)	-15.2%	65.7%	-21.7%	-6.9	-13.6%	25.1µM*
Cc1cc(C)n2nc(C(=O)Nc3cccnc3)nc2n1	-12.7%	24.2%	16.4%	2.0	-4.0%	-27.1%[12.7 µM]
CC(NC(=O)CN(C)CC(=O)Nc1ccccc1Br)c1ccccc1 (stereo not drawn)	28.2µM*	-6.2%	31.6µM*	-0.2	-6.0%	-120.7%[12.7 µM]
O=C(c1ccc(Br)cc1)N1CCC2(CC1)NCCc1[nH]cnc12	-13.5%	32.4%	-21.5%	5.0	-2.7%	-11.5%
CC(=O)N/N=C/c1cc(C(C)(C)C)cc(/C=N/NC(C)=O)c1O	-29.9%	34.8%	-18.9%	4.2	21.2µM*	39.5%[12.7 µM]
CCOn1c(=O)c(=O)n(OC)c2ccccc21	-1.7%	19.9%	-4.0%	2.1	1.7%	11.3%
Cc1ccc(OCC(=O)N/N=C\c2cccn2C)c([N+](=O)[O-])c1	-25.3%	?	?	-3.3	-9.4%	-10.6%
CC1CC(C)CN(C(=O)C(C)N(C)CC(=O)Nc2ccc(Cl)cc2)C1 (stereo not drawn)	7.94µM*	?	44.7µM*	2.4	5.7%	50.1µM*
O=C(O)CC(C(=O)O)n1nc(-c2ccccc2)cc1-c1ccccc1 (stereo not drawn)	?	46.6%	nt	1.4	-10.2%	-34.4%[59 µM]
N#Cc1c(Sc2ncc(C(F)(F)F)cc2Cl)nsc1C/C=N\OCc1c(F)cccc1Cl	?	-23.1%	39.8µM*	-14.0	-9.4%	10µM*
COc1cc(OC)c(OC)cc1CN1CCN(Cc2ccco2)CC1	22.4µM*	-10.8%	79.4µM*	-2.2	-9.6%	35.5µM*
COc1cccc(/C=C2\SC(=S)N(C(C(=O)O)c3ccccc3)C2=O)c1OC (stereo not drawn)	?	?	?	0.0	?	?
O=S(=O)(c1cccc(-c2cn3cccnc3n2)c1)N1CCOCC1	-5.7%	32.0%	-1.6%	nt	?	35.5µM*
Cc1cc2c(cc1C)CN(c1ccccc1)C2	?	24.5%	-27.1%	-18.4	-12.4%	7.08µM*
COc1cc(CNCCNC(=O)c2cccs2)cc(OC)c1OC	28.2µM*	-20.5%	89.1µM*	-4.1	-2.2%	nt
Nc1ccc(-c2nc3ccc(-c4nc5ccc(N)cc5[nH]4)cc3[nH]2)cc1	nt	nt	nt	nt	nt	22.4µM*
COc1ccc(NC(=O)CC2Oc3ccccc3NC2=O)c(OC)c1 (stereo not drawn)	-2.3%	56.4%	-4.0%	-1.0	-8.4%	9.9%
Cc1cc(C)nc(/N=C(\NC(=O)C(C)(C)C)Nc2ccc(F)cc2)n1	3.5%	26.9%	-3.4%	8.0	-4.6%	44.7µM*
COc1ccc(CCNC(=O)c2coc(=O)c(Br)c2)cc1	-15.7%	21.7%	-3.9%	0.6	-8.2%	11.6%[0.501 µM]
O=C(NC(NC1CCS(=O)(=O)C1)C(=O)c1cccs1)c1ccccc1 (stereo not drawn)	-15.4%	28.1%	-6.3%	-6.3	-5.5%	5.8%[12.7 µM]
